Screens as filed in PubChem.
This is a sample that favours compounds with a hit; in the whole collection about 7.5% have one here.
Rab9 prom act: qHTS Assay for Rab9 Promoter Activators | Huh7 Rab9 promoter-luciferase reporter, luminescence, 24 h | Potency, µM (top dose mostly 9.22 µM), inactives show at the highest dose activation, negative = inhibition, actives largely listed as activators | hit rate 2.8% among 320,000; note: % of control where 0% means no effect; nearly all actives have a fitted effect of over 60% in size
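Cell-based reporter: Huh7 stable for Rab9 promoter-driven luciferase, plated in reduced-serum medium with 10% FBS at 1500 cells/well, compound-treated 24 h at 37 °C, luminescence read after 10 min reagent.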
KinaseGlo FLuc: Counterscreen for Luciferase (Kinase-Glo TM) Inhibition. Luciferin 4-monooxygenase (Photuris pensylvanica), Q27757. Potency, µM (top dose mostly 38.3 µM), inactives show at the highest dose activity change, negative = inhibition, usual class: inhibitors. Kinase-Glo luciferase, ATP luminescence, 8 min. AID 1379, 2008. hit rate 0.28% among 200,000; note: % is set by controls: 0 for no effect and ±100 for the full control effect; nearly all actives have a fitted effect of over 60% in size
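Luminescence was the read-out, taken after 8-minute incubation at ambient temperature. Luciferase turned over luciferin with 10 uM ATP in imidazole pH 7.2 buffer containing KCl, MgCl2, Tween 20 and BSA.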
NPC1 promoter act: qHTS Assay for NPC1 Promoter Activators; Huh7 NPC1 promoter luciferase reporter, 24 h; Potency, µM (series often up to 9.22 µM), inactives show top-dose activation, usual class: activators; hit rate 2.4% among 320,000; note: % of control where 0% means no effect; nearly all actives have a fitted effect of over 60% in size
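In 1536-well qHTS, Huh7 cells harboring an NPC1 promoter–luciferase construct received compound for 24 h; activation was quantified by luminescence following luciferase reagent addition.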
ELG1 genotoxic: qHTS screen for small molecules that induce genotoxicity in human embryonic kidney (HEK293T) cells expressing luciferase-tagged ELG1 | HEK293T ELG1-luciferase reporter, luminescence, 16 h | Potency, µM (series often up to 46 µM), without a hit: at the top dose activity change, positive = activation, hits mostly activators | AID 504466, 2011 | hit rate 1.3% among 330,000; note: % of control where 0% means no effect; nearly all actives have a fitted effect of over 60% in size
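Reporter readout depends on ELG1 protein level, which increases with genetic stress. After 16 hr compound exposure at 37 °C, luciferase activity was quantified using ONE-Glo.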
FLuc counter: qHTS profiling assay for firefly luciferase inhibitor/activator using purifed enzyme and Km concentrations of substrates (counterscreen for miR-21 project). Luciferin 4-monooxygenase (Photinus pyralis), P08659. purified FLuc, Km substrates, luminescence inhibition. Potency, µM (series often up to 57.5 µM), without a hit: at the highest dose activity change, negative = inhibition, usual class: inhibitors. hit rate 6.9% among 360,000. AID 588342, 2011;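 note: plate controls were vehicle for no effect and reference inhibitor for full effect; nearly all actives have a fitted effect of over 55% in size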
Target sequence (P08659 whole entry, looked up): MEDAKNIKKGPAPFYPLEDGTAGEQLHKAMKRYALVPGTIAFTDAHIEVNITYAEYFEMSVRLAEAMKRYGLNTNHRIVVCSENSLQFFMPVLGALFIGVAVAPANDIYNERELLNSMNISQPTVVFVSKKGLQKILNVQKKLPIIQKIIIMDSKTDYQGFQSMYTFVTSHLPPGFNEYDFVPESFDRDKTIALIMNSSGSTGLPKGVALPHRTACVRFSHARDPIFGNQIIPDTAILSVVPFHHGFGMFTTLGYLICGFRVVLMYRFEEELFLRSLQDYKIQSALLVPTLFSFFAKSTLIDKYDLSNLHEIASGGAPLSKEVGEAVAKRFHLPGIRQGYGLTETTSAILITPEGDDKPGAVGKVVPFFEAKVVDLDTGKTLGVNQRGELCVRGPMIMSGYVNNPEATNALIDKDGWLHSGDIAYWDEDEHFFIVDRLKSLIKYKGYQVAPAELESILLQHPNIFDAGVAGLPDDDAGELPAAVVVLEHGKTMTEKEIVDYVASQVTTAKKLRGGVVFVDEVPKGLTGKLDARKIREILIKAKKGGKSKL
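Purified P. pyralis luciferase (10nM final) with 10uM D-luciferin and 10uM ATP (Km levels) in 50mM Tris acetate pH 7.5, 10mM Mg acetate, 0.01% Tween-20, 0.05% BSA; qHTS 6-point titration, ~60 µM downward; luminescence read.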
SMN2 splice enh: qHTS Assay for Enhancers of SMN2 Splice Variant Expression; Potency, µM (highest dose often 46.1 µM), for inactives: at the top dose activity change, positive = activation, actives largely listed as activators; hit rate 2.8% among 210,000; HEK293 SMN2-luciferase splicing reporter, luminescence, 30-36 h; note: % of control where 0% means no effect; nearly all actives have a fitted effect of over 55% in size
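HEK293 cells carry an SMN2 […]–luciferase reporter in which exon 7 inclusion puts luciferase in frame. Cells were plated 10-12 h before compound addition, then incubated 30-36 h at 37C. ONE-Glo luminescence was read; sodium butyrate at 4.5 mM final served as control.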
The depositor's hits bear a star; ? = inconclusive; . = not tested or not shown; [ ] = dose if it differs, or a comment. Calls come from the whole dose curve; as a rule, active = well fitted curve in the direction sought with a large enough effect; inconclusive = small, poorly fitted or top-dose-only effect, or another doubt; inactive = no such curve, though single readings can be large; an effect the other way counts as inactive or inconclusive. Potency is the fitted concentration of half-maximal effect.

SMILES	Rab9 prom act	KinaseGlo FLuc	NPC1 promoter act	ELG1 genotoxic	FLuc counter	SMN2 splice enh
COc1cc(/C=N/NC(=S)Nc2cccc(S(=O)(=O)N(C)C)c2)ccc1O	0%	14%	-3%	1%	2.7µM*	21%
COc1ccc(/C=N/Nc2nnc(Cc3ccccc3)c(=O)[nH]2)cc1OC	26%	.	?	14%	1.7µM*	.
CCCCNc1c(-c2ccc(SC(C)CC)cc2)nc2ccccn12 (centres undefined)	3.5µM*	.	3.5µM*	-7%	1.3µM*	.
Cc1ccc(C)c(NC(=S)c2ccccn2)c1	23%	-11%	21%	15%	17µM*	17%
O=C(CNS(=O)(=O)c1ccc(Br)s1)NCCc1ccc(Cl)cc1	-3%	.	0%	0%	-3%	.
COC(=O)C/C=C/[C@@H](C)[C@H](NC(=O)OCC(Cl)(Cl)Cl)c1cccc(OC)c1	.	0%	.	.	.	0%
CCOC(=O)c1cccc(NC(=O)c2cc3ccccn3n2)c1	.	.	.	.	3µM*	.
O=C(NC(=S)Nc1cc(Cl)ccc1N1CCOCC1)c1ccc(-c2cccc(Cl)c2)o1	-11%	4%	-7%	3%	0%	1%
CN1CCN(C(=O)c2cc(-c3ccccc3)on2)CC1	?	-1%	?	17%	?	?
Cc1ccc2ncccc2c1	-4%	.	14%	3%	-2%	14%
Cc1ccc(NC(=O)N2CCCCCC2)cc1C	3.2µM*	.	4.5µM*	?	17µM*	.
CCN(C(=O)COc1ncnc2scc(-c3ccc(F)cc3)c12)C1CCS(=O)(=O)C1 (centres undefined)	13%	-2%	0%	18µM*	4%	7%
Cc1cc2nc(-c3ccc(SCc4ccccc4C#N)nc3)[nH]c2cc1C	?	4%	22%	?	9.5µM*	11µM*
CC1CCCCN1C(=O)CSc1nnc(-c2cccs2)o1 (centres undefined)	2.2µM*	.	3.5µM*	?	21µM*	.
CCc1ccc(NC(=O)c2cc(C(C)C)on2)cc1	0.63µM*	-17%	0.89µM*	?	1.9µM*	1.4µM*
O=C(O)c1cccc(N/N=C(\N=Nc2ccccc2)c2ccccc2)c1	?	.	?	?	17µM*	.
COc1ccc(Nc2nc3ccccc3n3c(N)nnc23)cc1	.	.	.	.	9.5µM*	16%
Oc1oc(-c2ccccc2)nc1C=NCc1ccccc1	25%	4%	?	21µM*	17µM*	9%
O=C(COC(=O)c1c2c(nc3ccccc13)CCCC2)c1cccs1	2%	1%	11%	-8%	11µM*	-6%
Cc1ccc(C(=O)CSc2nnc(-c3ccco3)n2Cc2ccccc2)cc1	?	-8%	?	13%	?	19%
Cc1nc2ccccc2c2oc(C(=O)N3CCC(C)CC3)cc12	14%	.	13%	0%	?	.
CC(C)CC(=O)N1CCN(c2ccc(NC(=O)c3ccco3)cc2)CC1	3.2µM*	.	0%	2%	0%	.
Cc1ccc(CN=c2c([N+](=O)[O-])nn(-c3ccc4c(c3)OCCO4)n2O)cc1	?	-8%	?	?	12µM*	.
O=C(NCC(=O)N1CCCC1)c1ccc(Cl)cc1	2%	.	-3%	12%	2%	.
O=C(Nc1cccc([N+](=O)[O-])c1)c1ccc2snnc2c1	8%	.	0%	4%	2%	.
SMILES	Rab9 prom act	KinaseGlo FLuc	NPC1 promoter act	ELG1 genotoxic	FLuc counter	SMN2 splice enh
CCOc1ccc(NC(=S)NC23CC4CC(CC(C4)C2)C3)cc1	0%	.	-1%	2%	-1%	.
COc1ccc(/C=N/NC(=O)c2ccc3nc[nH]c3c2)cc1OC	-4%	.	0%	-5%	?	.
COc1cc(/C=N/NC(=O)c2ccc3nc[nH]c3c2)cc(OC)c1OC	-7%	.	-10%	-4%	12µM*	.
CS(=O)(=O)N1N=C(c2ccccc2)CC1c1ccc2nccnc2c1 (centres undefined)	4%	3%	13%	0%	?	-4%
Cc1cc(=O)n2[nH]c(C)cc2n1	3%	1%	-4%	0%	2%	-15%
CCOC(=O)[C@H]1[C@H]2COc3ccc(OC)cc3[C@@H]2N2C(=O)CN(CC3CCCO3)C(=O)[C@@]12C (some centres undefined)	-4%	.	0%	1%	0%	.
CC(=O)Nc1ccc(C(=O)OCC(=O)c2cccc([N+](=O)[O-])c2)cc1	-7%	3%	2%	1%	1%	-4%
COc1ccccc1N1CCN(c2cc(C)nc3nc(-c4ccc(Cl)cc4)nn23)CC1	.	.	.	.	2%	13%
Clc1ccc(-c2csc(N/N=C/c3ccco3)n2)cc1	?	.	?	3%	13µM*	.
Cc1ccc(CNC(=O)C(=O)NCC2CCCN2S(=O)(=O)c2cc(C)ccc2C)cc1 (centres undefined)	-1%	.	0%	-5%	2%	.
O=C(Nc1ccc(Cl)cc1-c1nc2ccccc2s1)c1ccco1	-4%	.	9%	0%	-10%	.
O=C(CSc1nnc(CNC(=O)c2ccccc2)o1)Nc1ccc2c(c1)OCCO2	6%	.	6%	4%	?	.
C=CCNC(=O)c1onc(CSc2ccc(Cl)cc2)c1C(=O)O	2%	2%	-2%	-2%	17µM*	?
O=C(Nc1cccc(Cl)c1)Nc1ccccc1C(=O)NCc1ccco1	7%	-10%	3%	1%	19µM*	9%
COc1ccc(-c2cc(C(F)(F)F)n3ncc(-c4ccccc4)c3n2)cc1	.	.	.	.	-3%	0%
Cc1cccc(NC(=O)Nc2ccc(Br)cc2)n1	?	.	29%	7%	-19%	20%
O=C(O)c1cccc(NC(=O)c2ccc3c(c2)C(=O)N(C2CCCCC2)C3=O)c1	1µM*	.	1.6µM*	?	0.19µM*	.
O=C(CCc1nc(-c2ccccc2Cl)no1)Nc1cccnc1	0%	.	-4%	-4%	0%	.
CCS(=O)(=O)c1ccc(O)c(Nc2cc(C)nc(SC)n2)c1	.	.	.	.	-16%	.
COc1ccc(-c2n[nH]c(C)c2-c2ccc(Cl)cc2)c(O)c1	3%	-2%	2%	-6%	1%	-16%
O=C(Cc1cccc2ccccc12)NCC(=O)N1CCN(Cc2cccc(C(F)(F)F)c2)CC1	-20%	.	-16%	-1%	7%	.
CCOc1ccc(NCCC(O)c2ccc(F)cc2)cc1 (centres undefined)	4%	.	10%	1%	-7%	.
Cc1ccc(Nc2nc(/N=C/N(C)C)n[nH]2)cc1C	?	-2%	?	6%	24µM*	?
Cc1ccc(C)c(NC(=O)C(Sc2cccc[n+]2[O-])c2ccccc2)c1 (centres undefined)	4%	-5%	-3%	0%	-4%	4%
CN(C1CCCCC1)S(=O)(=O)c1ccc2c(c1)c(=O)c(C(=O)N1CCN(c3ccccc3)CC1)cn2C	.	.	.	.	-2%	4%
O=C1NC(=S)N/C1=C\c1ccc(N2CCOCC2)cc1	23%	-7%	29%	?	21µM*	18%
